Reference: PubChem BioAssay (NCI)
The panel holds about 83,000 compounds, 20% with a hit somewhere; the sample as a whole holds those more often.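 For each line, cells grew in 96-well plates with the test compound present at a single concentration for 48 hours.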 Activity calls are given as the source filed them. Rule for the calls: active = growth percent below 10; inactive = the rest.

Test system: MDA-MB-468 breast
Assay: NCI-60 one-dose screen, 48 h (100 = growth as untreated, 0 = no growth, -100 = all killed)
Conditions: 10 µM unless noted

Compound	growth
Cc1ccc(-c2nnc(SCc3nc(N)nc(Nc4ccccc4F)n3)n2-c2ccccc2)cc1	86.5% (inactive)
CCCCCCCCCCCC1=NCCCN1CCCC	101% (inactive)
CCC(O)(C(c1ccccc1)c1ccccn1)C(c1ccccc1)c1ccccn1 (stereo not given)	114% (inactive)
O=C(O)CN1C(=O)C=CC1=O	104% (inactive)
C=C1C(=O)O[C@H]2[C@H]1CC/C(COC(=O)NCc1ccc(OC)cc1)=C\CC[C@@]1(C)O[C@@H]21	27.7% (inactive)
O=C1Nc2ccc(Br)cc2C12Oc1ccccc1C1CC(c3ccc(F)cc3)=NN12 (stereo not given)	82.1% (inactive)
CCCCOC(=O)Oc1ccc(C(=O)Oc2ccc(OCC)cc2)cc1	113% (inactive)
NN1C(=O)CSC1=S	119% (inactive)
O=C(CSCC(=O)N/N=C/c1ccccc1O)N/N=C\c1ccccc1O	15.6% (inactive)
O=C(NCCCN1CCC(N2CCCCC2)CC1)C1=Cc2cc(Br)ccc2OC1	45.6% (inactive)
C/C(Cc1ccc(Cl)cc1)=C(/c1ccc(Cl)cc1)c1ccc(OCCN2CCCC2)cc1	66.1% (inactive)
CCOC(=O)c1c(NC(=O)c2cccc(C(F)(F)F)c2)sc2c1CCC(=O)C2	-9.5% (active)
CC(=O)[C@H]1CC[C@H]2[C@@H]3CCC4=CC(=O)C=C[C@]4(C)[C@H]3CC[C@]12C	87.5% (inactive)
CNC(=O)c1cc(COc2nnc(Nc3ccc(Cl)cc3)c3ccoc23)ccn1	65% (inactive)
Brc1ccc(-n2cc(-c3nn[nH]n3)c(-c3cccs3)n2)cc1	92.4% (inactive)
Cc1cc(Cl)cc(NS(=O)(=O)c2ccc(-c3cnc(C4CC4)o3)cc2)c1	11.3% (inactive)
CC12CCC3C(=CCc4cc(O)ccc43)C1CCC2=O (stereo not given)	96.9% (inactive)
NC(=O)C(=Cc1ccc(Cl)cc1)C(N)=O	3.1% (active)
CCNCC(=O)Nc1ccc(C(=O)OCC)cc1	111% (inactive)
O=C(Nc1cc(C(F)(F)F)cc(C(F)(F)F)c1)Nc1ccc2oc(=O)ccc2c1	-5.53% (active)
COc1ccc2nc3cc(Cl)ccc3c(NCCNc3c4ccc(Cl)cc4nc4ccc(OC)cc34)c2c1	-69.8% (active)
CCCC(=O)OCC1OC(n2cnc3c(=S)nc(N)[nH]c32)C(OC(=O)CCC)C1OC(=O)CCC (stereo not given)	47.7% (inactive)
COc1cc(-c2ccc[nH]2)[nH]c1/C=C1\N=C(C)C(CC(=O)OCC(C)(C)C)=C1C	-79.2% (active)
CCN1CCN(C(=S)SCC(=O)Nc2nc3ccc(OC)cc3s2)CC1	97.7% (inactive)
Cc1cnc(NC(=O)Nc2cc(Br)c(C)cc2OC[C@@H]2CNCCO2)cn1	-26.7% (active)
